# Inconclusive results are not listed. Where a call stands in place of a potency, no number is given. Active and inactive are the calls of the source. Calls follow the shape of the dose curve; as a rule, active = well fitted curve in the direction sought with a large enough effect; inconclusive = small, poorly fitted or top-dose-only effect, or another doubt; inactive = no such curve, though single readings can be large; an effect the other way counts as inactive or inconclusive.
# Legend:
# [1] = P-glycoprotein substrates identified in KB-3-1 adenocarcinoma cell line, qHTS therapeutic library screen (AID 1346986); also: nearly all actives have a fitted effect of over 60% in size
# Outline: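 Compounds were tested in dose-response against KB-3-1 and KB-8-5-11 cells at 37 degree C for 72 h, and viability was measured by luminescence. AC50 values came from curve fitting with class-based activity calls.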
# [2] = P-glycoprotein substrates identified in KB-8-5-11 adenocarcinoma cell line, qHTS therapeutic library screen (AID 1346987); also: nearly all actives have a fitted effect of over 65% in size; as to activity change, negative = cytotoxicity: series mostly up to about 44 µM
# Outline: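 P-gp-mediated resistance screen: KB-8-5-11 cells treated 72 h with compounds in dose-response. CellTiter-Glo viability.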
compound,measurement,setting,value
N=C(N)c1ccc2nc(-c3cc(CC(=O)NC(CC(=O)O)C(=O)O)cc(-c4cc(S(N)(=O)=O)ccc4O)c3O)[nH]c2c1 (centres undefined),Potency,[1],inactive
same,Potency,[2],inactive
CC1(C)CC[C@]2(C(=O)O)CC[C@]3(C)C(=CCC4[C@@]5(C)C[C@@H](O)[C@H](O)[C@@](C)(CO)C5[C@H](O)C[C@]43C)[C@@H]2C1 (some centres undefined),Potency,[1],inactive
same,Potency,[2],inactive
C[C@@H]1O[C@@H](O[C@H]2[C@H](O[C@H]3[C@H](O[C@H]4CC[C@@]5(C)C(CC[C@]6(C)C5CC=C5[C@@H]7CC(C)(C)CC(=O)[C@]7(C)CC[C@]56C)[C@@]4(C)CO)O[C@H](C(=O)O)[C@@H](O)[C@@H]3O)O[C@H](CO)[C@H](O)[C@@H]2O)[C@H](O)[C@H](O)[C@H]1O (some centres undefined),outcome,[1],inactive [at 9.29 µM]
same,outcome,[2],inactive [at 9.29 µM]
C[C@@H]1C[C@@H](O)[C@@]23CO[C@]2(CO)C[C@@H](O)CC3[C@@]12CC(c1ccoc1)OC2=O (some centres undefined),Potency,[1],inactive
same,Potency,[2],inactive
N#CC1C(=O)N=C(c2cc(Cl)ccc2O)C=C1c1cc(OCc2ccccc2)cc(OCc2ccccc2)c1 (centres undefined),Potency,[1],inactive
same,Potency,[2],inactive
Nc1ncnc2c1C(=O)N(c1ccc(C3CCC(CC(=O)O)CC3)cc1)CCO2 (centres undefined),Potency,[1],inactive
same,Potency,[2],inactive
CC(=O)O[C@H]1C[C@@H](O)C(C)(C)C2C[C@@H](OC(C)=O)[C@@]3(C)C4=CCC(C(CO)CC(O)C5OC5(C)C)[C@]4(C)CCC3[C@]21C (some centres undefined),Potency,[1],inactive
same,Potency,[2],inactive
Cn1cc(Nc2cnccc2C(=O)O)c2cccnc21,Potency,[1],inactive
same,Potency,[2],inactive
CC(NC(=O)[C@H](Cc1ccccc1)NC(=O)OCc1ccccc1)C(=O)CF (some centres undefined),Potency,[1],inactive
same,Potency,[2],inactive
C=C[C@@](C)(CCC=C(C)C)O[C@@H]1O[C@H](CO[C@@H]2OC[C@H](O)[C@H](O)[C@H]2O)[C@@H](O)[C@H](O)[C@H]1O,Potency,[1],inactive
same,Potency,[2],inactive
CC[C@@H](Nc1c(Nc2cccc(C(=O)N(C)C)c2O)c(=O)c1=O)c1ccc(C)o1,Potency,[1],inactive
same,Potency,[2],inactive
COc1c2cc(c(O[C@@H]3O[C@H](CO)[C@@H](O)[C@H](O)[C@H]3O)c1OC)CCCCC(O)CCc1ccc(O)c-2c1 (some centres undefined),Potency,[1],inactive
same,Potency,[2],inactive
CC(=O)NC(Cc1c[nH]c2ccccc(=O)c12)C(=O)O (centres undefined),Potency,[1],inactive
same,Potency,[2],inactive
COc1c(-c2ccc(O)cc2)cc(OC)c2c1oc1cc(O)c(OC3OC(CO)C(O)C3O)cc12 (centres undefined),Potency,[1],inactive
same,Potency,[2],inactive
O=C(/C=C/c1ccc(O)c(O)c1)O[C@H]1[C@@H]2C=CO[C@@H](O[C@@H]3O[C@H](CO)[C@@H](O)[C@H](O)[C@H]3O)[C@@H]2[C@@]2(CO)O[C@@H]12,Potency,[1],inactive
same,Potency,[2],inactive
CCOC(=O)C1=C(N)Oc2ccc(Cl)cc2C1C(C#N)C(=O)OCC (centres undefined),Potency,[1],inactive
same,Potency,[2],inactive
CC(C)C1NC(=O)C(CC2(O)c3ccccc3N3C(=O)C(Cc4ccccc4)NC32)NC1=O (centres undefined),Potency,[1],inactive
same,Potency,[2],inactive
O=C1OC(c2ccc(O)cc2)C(O)=C1Cc1ccccc1 (centres undefined),Potency,[1],inactive
same,Potency,[2],inactive
CC(C)CC[C@@H](O)[C@](C)(O)[C@H]1CC[C@@]2(O)C3=CC(=O)[C@@H]4C[C@@H](O)[C@@H](O)C[C@]4(C)[C@H]3CC[C@]12C,Potency,[1],inactive
same,Potency,[2],inactive
CC1=C(C(=O)OC2OC(COC3OC(CO)C(O)C(O)C3O)C(O)C(O)C2O)C(C)(C)CCC1 (centres undefined),Potency,[1],inactive
same,Potency,[2],inactive
Cc1oc(S(=O)(=O)N2CCCCC2)cc1NC(=O)Nc1ccccc1,Potency,[1],inactive
same,Potency,[2],inactive
COc1ccccc1Oc1c(NS(=O)(=O)c2ccc(C)cn2)nc(-c2ccncc2)nc1OC,Potency,[1],inactive
same,Potency,[2],inactive
CC(C)CC(=O)O[C@@H]1O[C@H](CO)[C@@H](O[C@H]2O[C@H](C)[C@@H](N[C@H]3C=C(CO)[C@@H](O[C@H]4O[C@H](CO)[C@@H](O[C@H]5O[C@H](CO)[C@@H](O[C@H]6O[C@H](CO)[C@@H](O)[C@H](O)[C@H]6O)[C@H](O)[C@H]5O)[C@H](O)[C@H]4O)[C@H](O)[C@H]3O)[C@H](O)[C@H]2O)[C@H](O)[C@H]1O,outcome,[1],inactive [at 9.29 µM]
same,"activity change, negative = cytotoxicity",[2],8.1% [at 9.29 µM] (inactive)
CSCC1OC(n2cnc3c(N)ncnc32)C(O)C1O (centres undefined),Potency,[1],inactive
same,Potency,[2],inactive
CC1CC=C2C1CC1(O)C(=O)CC2(C)C1(C)CO (centres undefined),Potency,[1],inactive
same,Potency,[2],inactive
CN(C)c1ccc(C2O[C@@H](c3ccccc3)C[C@H](c3ccccc3)O2)cc1 (some centres undefined),Potency,[1],inactive
same,Potency,[2],inactive
CC(=O)N[C@H](Cc1c[nH]c2ccccc12)C(=O)OCc1cc(C(F)(F)F)cc(C(F)(F)F)c1,Potency,[1],inactive
same,Potency,[2],inactive
CCCCCOC(=O)Nc1nc(=O)n(C2O[C@H](C)[C@@H](O)[C@H]2O)cc1F (some centres undefined),Potency,[1],inactive
same,Potency,[2],inactive
COc1cc(/C=C/C(=O)OCC2OC(OC3(CO)OC(CO)C(O)C3O)C(O)C(O)C2O)ccc1O (centres undefined),Potency,[1],inactive
same,Potency,[2],inactive
C=C1CCC2[C@](C)(CCC[C@]2(C)C(=O)O)[C@H]1CC/C(C)=C/C(=O)OC (some centres undefined),Potency,[1],inactive
same,Potency,[2],inactive
CCC(C)C(C(=O)O)N1Cc2c(OCC=C(C)C)c(C)c(OC)c(C(=O)O)c2C1=O (centres undefined),Potency,[1],inactive
same,Potency,[2],inactive
CC1(C)OC(=O)CC(O)C2(C)C1CC(=O)C1(C)C2C(O)CC2(C)C(c3ccoc3)OC(=O)C3OC321 (centres undefined),Potency,[1],inactive
same,Potency,[2],inactive
CC1(C)CC[C@]2(C(=O)O)CC[C@]3(C)C(=CCC4[C@@]5(C)CC[C@H](O[C@@H]6O[C@H](C(=O)O)[C@@H](O)[C@H](O[C@@H]7O[C@H](CO)[C@H](O)[C@H](O)[C@H]7O)[C@H]6O[C@@H]6O[C@H](CO)[C@@H](O)[C@H](O)[C@H]6O)C(C)(C)C5CC[C@]43C)[C@@H]2C1 (some centres undefined),outcome,[1],inactive [at 5.11 µM]
same,"activity change, negative = cytotoxicity",[2],3.75% [at 5.11 µM] (inactive)
COC(=O)[C@]1(Cc2ccc(O)c(CC=C(C)C)c2)OC(=O)C(O)=C1c1ccc(O)cc1,Potency,[1],inactive
same,Potency,[2],inactive
H-DPPDPDRFYGMM-NH2,Potency,[1],inactive
same,Potency,[2],inactive
OCC1=C[C@@H](O)[C@@H]2C=CO[C@@H](O[C@@H]3O[C@H](CO)[C@@H](O)[C@H](O)[C@H]3O)[C@H]12,Potency,[1],inactive
same,Potency,[2],inactive
CC1(C)OC(=O)C=C[C@@]2(C)C1CC(=O)[C@]1(C)C2CC[C@@]2(C)[C@H](c3ccoc3)OC(=O)[C@H]3O[C@]321 (some centres undefined),Potency,[1],inactive
same,Potency,[2],inactive
CC1(C)CCCC2(C)c3c4c(c(=O)oc(=O)c3=CCC12)=CCC1C(C)(C)CCCC41C (centres undefined),Potency,[1],inactive
same,Potency,[2],inactive
CCc1nn(CCO)c(CC)c1Oc1cc(C#N)cc(C#N)c1,Potency,[1],inactive
same,Potency,[2],inactive
CC(=O)OC12CC(C)C(O)C1/C=C(/COC1OC(CO)C(O)C(O)C1O)CCC1C(/C=C(\C)C2=O)C1(C)C (centres undefined),Potency,[1],inactive
same,Potency,[2],inactive
COc1cc(/C=C/CO[C@@H]2O[C@H](CO)[C@@H](O)[C@H](O)[C@H]2O)cc(OC)c1O[C@@H]1O[C@H](CO)[C@@H](O)[C@H](O)[C@H]1O,Potency,[1],inactive
same,Potency,[2],inactive
CC(C)=CC1C[C@](C)(O)[C@@H]2[C@H]3CCC4[C@@]5(C)CC[C@H](O[C@@H]6OC[C@H](O)[C@H](O[C@@H]7O[C@H](CO[C@@H]8O[C@H](CO)[C@@H](O)[C@H](O)[C@H]8O)[C@@H](O)[C@H](O)[C@H]7O)[C@H]6O[C@@H]6O[C@@H](C)[C@H](O)[C@@H](O)[C@H]6O)C(C)(C)[C@@H]5CC[C@@]4(C)[C@@]34CO[C@@]2(C4)O1 (some centres undefined),outcome,[1],inactive [at 9.29 µM]
same,"activity change, negative = cytotoxicity",[2],9.35% [at 9.29 µM] (inactive)

# From PubChem BioAssay (NCATS)
